Data reported in PubChem BioAssay AID1159580 (chemical genetic matrix, 2015).
About 2,000 (36%) of roughly 5,500 compounds were called active. Another 18% or so got no clear call; they are omitted. Rule as the data show it: active = normalized growth mostly below about 0.91 (no sharp cut-off); inconclusive = no clear call, values can overlap the other calls; inactive = mostly above about 0.92. Some of the results follow.

Assay: chemical genetic growth profiling, strain panel (AID 1159580);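 also: tested at 20 µM; growth read once vehicle control cultures reached saturation at 30 °C; 1 = growth at the plate median or of vehicle wells; lower values mean less growth of the strain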
Details: growth OD

Measured: normalized growth

CC[N+]1(C)CCCC(OC(=O)C(O)(c2ccccc2)c2ccccc2)C1 (stereo not given)
inactive: S. cerevisiae deletion strains, locus YJR066W, strain TOR1, stronger effect = lower value 0.954 | S. cerevisiae deletion strains, locus YKL009W, strain mrt4, stronger effect = lower value 1.01 | S. cerevisiae deletion strains, locus YKL068W, stronger effect = lower value 1.01 | S. cerevisiae deletion strains, locus YKL085W, strain MDH1 (second series), stronger effect = lower value 0.994 | S. cerevisiae deletion strains, locus YKL085W, strain MDH1, stronger effect = lower value 0.994 | S. cerevisiae deletion strains, locus YKL160W, strain elf1, stronger effect = lower value 1.01 | S. cerevisiae deletion strains, locus YKL190W, strain CNB1, stronger effect = lower value 1.01 | S. cerevisiae deletion strains, locus YKR001C, strain vps1, stronger effect = lower value 1.02 | S. cerevisiae deletion strains, locus YKR026C, strain gcn3, stronger effect = lower value 1.04 | S. cerevisiae deletion strains, locus YKR091W, strain srl3, stronger effect = lower value 1.02 | S. cerevisiae deletion strains, locus YLL001W, strain dnm1, stronger effect = lower value 1.01 | S. cerevisiae deletion strains, locus YLL026W, stronger effect = lower value 1.02 | S. cerevisiae deletion strains, locus YLL041C, strain sdh2, stronger effect = lower value 1.02 | S. cerevisiae deletion strains, locus YLR027C, strain aat2, stronger effect = lower value 1.01 | S. cerevisiae deletion strains, locus YLR039C, strain RIC1, stronger effect = lower value 1.03 | S. cerevisiae deletion strains, locus YLR058C, strain SHM2, stronger effect = lower value 1.01 | S. cerevisiae deletion strains, locus YLR102C, strain apc9, stronger effect = lower value 1 | S. cerevisiae deletion strains, locus YLR113W, strain HOG1, stronger effect = lower value 1.05 | S. cerevisiae deletion strains, locus YLR221C, strain rsa3, stronger effect = lower value 1.01 | S. cerevisiae deletion strains, locus YLR258W, strain gsy2, stronger effect = lower value 1.02 | S. cerevisiae deletion strains, locus YLR262C, strain YPT6 (second series), stronger effect = lower value 1.02 | S. cerevisiae deletion strains, locus YLR262C, strain YPT6, stronger effect = lower value 1.07 | S. cerevisiae deletion strains, locus YLR268W, strain sec22, stronger effect = lower value 1.01 | S. cerevisiae deletion strains, locus YLR320W, strain mms22, stronger effect = lower value 1.02 | S. cerevisiae deletion strains, locus YLR330W, strain CHS5, stronger effect = lower value 1.01 | S. cerevisiae deletion strains, locus YLR342W, strain FKS1 (second series), stronger effect = lower value 1.03 | S. cerevisiae deletion strains, locus YLR342W, strain FKS1, stronger effect = lower value 1.03 | S. cerevisiae deletion strains, locus YLR357W, strain rsc2, stronger effect = lower value 1.02 | S. cerevisiae deletion strains, locus YLR370C, strain arc18, stronger effect = lower value 1.03 | S. cerevisiae deletion strains, locus YLR371W, strain rom2, stronger effect = lower value 1.01 | S. cerevisiae deletion strains, locus YLR384C, strain iki3, stronger effect = lower value 1.02 | S. cerevisiae deletion strains, locus YLR418C, strain cdc73, stronger effect = lower value 1.03 | S. cerevisiae deletion strains, locus YML016C, strain PPZ1, stronger effect = lower value 1 | S. cerevisiae deletion strains, locus YML032C, strain rad52, stronger effect = lower value 1.02 | S. cerevisiae deletion strains, locus YML120C, strain ndi1, stronger effect = lower value 1.01 | S. cerevisiae deletion strains, locus YML124C, strain tub3, stronger effect = lower value 1.01 | S. cerevisiae deletion strains, locus YMR058W, strain fet3, stronger effect = lower value 1.02 | S. cerevisiae deletion strains, locus YMR078C, strain ctf18, stronger effect = lower value 0.998 | S. cerevisiae deletion strains, locus YMR125W, strain sto1, stronger effect = lower value 1.02 | S. cerevisiae deletion strains, locus YMR129W, stronger effect = lower value 1.03 | S. cerevisiae deletion strains, locus YMR205C, strain PFK2, stronger effect = lower value 1.03 | S. cerevisiae deletion strains, locus YMR223W, strain ubp8, stronger effect = lower value 1.03 | S. cerevisiae deletion strains, locus YMR231W, strain pep5, stronger effect = lower value 1.03 | S. cerevisiae deletion strains, locus YMR263W, strain SAP30, stronger effect = lower value 1.01 | S. cerevisiae deletion strains, locus YMR307W, strain GAS1, stronger effect = lower value 1.1 | S. cerevisiae deletion strains, locus YNL067W, strain RPL9B, stronger effect = lower value 1.01 | S. cerevisiae deletion strains, locus YNL071W, strain lat1, stronger effect = lower value 1.02 | S. cerevisiae deletion strains, locus YNL128W, strain TEP1, stronger effect = lower value 1.03 | S. cerevisiae deletion strains, locus YNL153C, strain GIM3, stronger effect = lower value 0.997 | S. cerevisiae deletion strains, locus YNL183C, strain NPR1, stronger effect = lower value 0.942 | S. cerevisiae deletion strains, locus YNL209W, strain ssb2, stronger effect = lower value 1.02 | S. cerevisiae deletion strains, locus YNL233W, strain BNI4, stronger effect = lower value 1.01 | S. cerevisiae deletion strains, locus YNL248C, strain rpa49, stronger effect = lower value 1.02 | S. cerevisiae deletion strains, locus YNL250W, strain rad50, stronger effect = lower value 1.01 | S. cerevisiae deletion strains, locus YNL271C, strain bni1, stronger effect = lower value 1.03 | S. cerevisiae deletion strains, locus YNL298W, strain CLA4, stronger effect = lower value 1.01 | S. cerevisiae deletion strains, locus YNL307C, strain MCK1, stronger effect = lower value 1.02 | S. cerevisiae deletion strains, locus YNL322C, strain KRE1 (second series), stronger effect = lower value 1.01 | S. cerevisiae deletion strains, locus YNL322C, strain KRE1, stronger effect = lower value 1.01 | S. cerevisiae deletion strains, locus YNR049C, strain mso1, stronger effect = lower value 1.02 | S. cerevisiae deletion strains, locus YNR052C, strain pop2, stronger effect = lower value 1.02 | S. cerevisiae deletion strains, locus YOL006C, strain TOP1, stronger effect = lower value 1 | S. cerevisiae deletion strains, locus YOL012C, strain htz1 0.812 | S. cerevisiae deletion strains, locus YOL147C, strain pex11, stronger effect = lower value 1.01 | S. cerevisiae deletion strains, locus YOR001W, strain rrp6, stronger effect = lower value 1.01 | S. cerevisiae deletion strains, locus YOR061W, strain CKA2, stronger effect = lower value 1.01 | S. cerevisiae deletion strains, locus YOR069W, strain VPS5, stronger effect = lower value 1.01 | S. cerevisiae deletion strains, locus YOR070C, strain gyp1, stronger effect = lower value 1.01 | S. cerevisiae deletion strains, locus YOR080W, strain dia2, stronger effect = lower value 1.01 | S. cerevisiae deletion strains, locus YOR083W, strain WHI5, stronger effect = lower value 1.01 | S. cerevisiae deletion strains, locus YOR106W, strain vam3, stronger effect = lower value 1.02 | S. cerevisiae deletion strains, locus YOR136W, strain idh2, stronger effect = lower value 1.01 | S. cerevisiae deletion strains, locus YOR144C, strain elg1, stronger effect = lower value 1.01 | S. cerevisiae deletion strains, locus YOR184W, strain ser1, stronger effect = lower value 1 | S. cerevisiae deletion strains, locus YOR231W, strain MKK1, stronger effect = lower value 1.03 | S. cerevisiae deletion strains, locus YOR265W, strain rbl2, stronger effect = lower value 1.01 | S. cerevisiae deletion strains, locus YOR270C, strain vph1, stronger effect = lower value 1.1 | S. cerevisiae deletion strains, locus YOR290C, strain snf2, stronger effect = lower value 1.01 | S. cerevisiae deletion strains, locus YOR316C, strain cot1, stronger effect = lower value 1.01 | S. cerevisiae deletion strains, locus YPL051W, strain arl3, stronger effect = lower value 1.01 | S. cerevisiae deletion strains, locus YPL078C, strain atp4, stronger effect = lower value 1.02 | S. cerevisiae deletion strains, locus YPL106C, strain sse1, stronger effect = lower value 1.02 | S. cerevisiae deletion strains, locus YPL240C, strain hsp82, stronger effect = lower value 1.04 | S. cerevisiae deletion strains, locus YPL256C, strain CLN2, stronger effect = lower value 1.04 | S. cerevisiae deletion strains, locus YPR119W, strain clb2, stronger effect = lower value 1.01 | S. cerevisiae deletion strains, locus YPR141C, strain kar3, stronger effect = lower value 1.01 | S. cerevisiae deletion strains, locus YPR163C, strain tif3, stronger effect = lower value 1.01 | S. cerevisiae deletion strains, locus YPR167C, strain met16, stronger effect = lower value 1.01 | S. cerevisiae deletion strains, strain wtn01, stronger effect = lower value 1.01 | S. cerevisiae strains, strain wild type, stronger effect = lower value 1.01
